These results are taken from paper PMC5540273 (PLoS ONE, 2017).

Each structure is given as a SMILES string.
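Note: KINOMEscan kinase panel screen.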

One assay concerns MAP3K3. The conditions noted are these: concentration: 1 μM, replicates: in singlicate; n = 1.
Take `COc1cccc(C2=C(Nc3ccc(Cl)c(C(=O)O)c3)C(=O)NC2=O)c1` [SB-390769]: the “%Inh” value was found to be 0%.
Consider `COc1ccc(Nc2nccc(NCCNC(=O)c3cc4ccccc4s3)n2)cc1` [GSK1379896], for which the “%Inh” value was 0%.
On the same count and under the same terms, with `COc1ccc(CNC(=O)NC2CCN(c3ccnc(Nc4ccc(F)cc4)n3)CC2)cc1` [GSK1379788] the figure was 0%.

The test system of the next assay is MAP3K4. The note with it: concentration: 1 μM, replicates: in singlicate; n = 1.
Turning to `CC(C)(C)c1ccc2nccc(Nc3cccc(O)c3)c2c1` [GW856795], the “%Inh” value turned out to be 0%.
Same read-out and setting: with `COc1cc2c(cc1OCCN1CCNCC1)ncc1c3ccc(C#N)cc3[nH]c21` the figure was 7%.
Same read-out and setting: with `COc1cc(Nc2nccc(-c3c(-c4cccc(NC(=O)c5c(F)cccc5F)c4)nn4ccccc34)n2)cc(OC)c1OC` [GSK323521] the figure was 65%; with `Cc1ccc(S(=O)(=O)Nc2ccc(Nc3nccc(Nc4cccc5[nH]ncc45)n3)cc2)cc1` [GSK581271], 7%; with `CCc1ccc(-c2ccc3c(c2)-c2c(cnn2C)S(=O)(=O)N3C)cc1`, 23%.
Still for that read-out and setting: next, `O=C(Nc1cccc(-c2nn3ncccc3c2-c2ccnc(Nc3ccccc3)n2)c1)c1c(F)cccc1F` [GSK198271]: 35%.
Turning to `Fc1ccc(-c2ncn(C3CCNCC3)c2-c2ccnc(Oc3ccc(-c4ccccc4)cc3)n2)cc1` [SB-245391], the “%Inh” value stood at 14%.
The same measure, in the same setting: next, `CN(c1ccc(NC(=O)Nc2cc(C(F)(F)F)ccc2F)cc1)c1ccnc(Nc2ccc(S(N)(=O)=O)cc2)n1` [GW809893]: 72%; `CC(=O)Nc1nc2cnc(Nc3cc(NC(=O)c4cccc(C5(C#N)CC5)c4Cl)ccc3C)nc2s1`: 10%.
